# In PubChem BioAssay AID1224860 (National Center for Advancing Translational Sciences (NCATS), 2016):
# Inconclusive results are not listed. Calls of active or inactive are those of the source. The call rests on the fitted dose curve; in most records, active means well fitted cell-killing curve with a large enough effect; inconclusive means small, poorly fitted or top-dose-only effect; inactive means flat fitted curve, though single readings scatter.
# Assay: Compound cytotoxicity measured by an ATP content assay as a counter-screen for lead compounds in human iPSC derived neural progenitor cells (hNPCs)
# Settings: human iPSC-derived NPC viability, ATP luminescence; series mostly up to 46.1 µM; activity, negative = cytotoxicity: at the top concentration
# Experimental: National Center for Advancing Translational Sciences [NCATS] Johns Hopkins University School of Medicine Florida State University Assay Overview: Many compounds can cause cytotoxicity at high compound concentrations. […] The compound cytotoxicity may also cause side effects or toxicity in human. Thus, the compound cytotoxicity needs to be measured in each cell type and each compound incubation time - same as these in the compound screening assay. The compound cytotoxicity can be measured by cell viability assays such as the ATP content assay. We use an ATP content assay kit for cell viability measurement. It measures ATP content (level) in human iPSC derived neural progenitor cells (hNPCs) using a luminescence readout that is proportional to viable cell numbers. Decrease in the luminescence signal after the compound treatment indicates reduced cell viability and cell death caused by compound treatment.
# Assay Protocol Summary: The medium for hNPCs consists of DMEM/F12, N2 supplement (ThermoFisher, Cat.# 17502048), NEAA (ThermoFisher, Cat. # 11140050), 2 ug/ml heparin, 2 uM cyclopamine, and B27 (ThermoFisher, Cat. # 17504044). The ATP content assay kit (PerkinElmer, Cat.# 6016731) was used to determine cell viability. The reagent was reconstituted and prepared as described by the manufacturer. Cells were seeded in 384- or 1536-well assay plates and cultured at 37 C with 5% CO2 for 16 to 20 hours. The typical cell seeding density in the 1536-well plate assay is 350 cells/well in 3 ul medium for hNPCs in the tissue cultured treated/PDL coated plates. Compounds were added to cells and incubated for a specific time such as 6, 24, or 72 hours before addition of the reagent mixture of the ATP content assay kit at 1:1 ratio. After incubation at room temperature for 10 minutes, the luminescence intensity in assay plates was measured using a ViewLux plate reader (PerkinElmer). […] The percentage inhibitions of the decreased cell viability by small molecules were then calculated that indicate compound cytotoxicity.
SMILES,"activity, negative = cytotoxicity",Potency
CCCCCCCCCCCC(=O)[O][Sn]([CH2]CCC)([CH2]CCC)[O]C(=O)CCCCCCCCCCC,-2.8% (inactive),
c1ccc(CCNc2nc(-c3ccccc3)cs2)cc1,-5.35% (inactive),
CC1(C)OC2=C(C(=O)c3ccccc3C2=O)[C@H](NCc2ccccc2)[C@H]1O,,3.98 µM (active)
O=C(O)c1cc([N+](=O)[O-])ccc1NCCCc1ccccc1,-8.18% (inactive),
CC(C(=O)O)c1ccc2c(c1)[nH]c1ccc(Cl)cc12 (stereo not given),16% (inactive),
CC(=Cc1ccccc1)C=C1SC(=S)N(CC(=O)O)C1=O,-12.6% (inactive),
CCCCCNC(=O)N1CCC(CN(Cc2ccc(Cl)cc2)Cc2ccc([N+](=O)[O-])s2)C1 (stereo not given),1.44% (inactive),
O=C(c1ccccc1)c1ccc2n1CCC2C(=O)O (stereo not given),6.4% (inactive),
CC(C(=O)O)c1ccc(C(=O)c2ccccc2)s1 (stereo not given),-0.805% (inactive),
O=S(=O)(O)CCSSCCS(=O)(=O)O,-10.7% (inactive),
COc1cccc(-c2cc(=O)c3ccccc3o2)c1N,,15.5 µM (active)
O=S(=O)(O)c1ccc2nc(-c3ccccc3)[nH]c2c1,-7.27% (inactive),
Nc1ccc(O)c(C(=O)O)c1,-2.85% (inactive),
O=C(OCc1ccccc1)c1ccc(O)cc1,-20.5% (inactive),
CC(=O)OC(C)OC(=O)C(C)c1ccc(-c2ccccc2)c(F)c1 (stereo not given),-2.32% (inactive),
Nc1ccc2c(c1)CN1C(=O)c3ccccc3C1=N2,,6.73 µM (active)
N#CC1(c2ccc(NC(=O)c3cccnc3NCc3ccncc3)cc2)CCCC1,-21.9% (inactive),
O=c1cc(-c2ccccc2)oc2cc(O)cc(O)c12,-13.1% (inactive),
Cc1nc(N)sc1-c1ccnc(Nc2ccc(N3CCOCC3)cc2)n1,-15% (inactive),
O=C(Oc1ccccc1)c1cccc(C(=O)Oc2ccccc2)c1,-3.83% [at 96.3 µM] (inactive),

SMILES,"activity, negative = cytotoxicity",Potency
CCOCCOC(=O)/C=C/c1ccc(OC)cc1,6.33% (inactive),
O=C(O)c1cccc(-c2noc(-c3ccccc3F)n2)c1,,5.48 µM (active)
O=C(/C=C/c1ccccc1)NCCO,3.85% (inactive),
CN(C)c1ccc(/C=C2\C(=O)Nc3ccccc32)cc1,,8.69 µM (active)
COc1cc(NC(C)CCCN)c2ncccc2c1 (stereo not given),5.35% (inactive),
CC[C@]1(O)C[C@H]2CN(CCc3c([nH]c4ccccc34)[C@@](C(=O)OC)(c3cc4c(cc3OC)N(C=O)[C@H]3[C@@](O)(C(=O)OC)[C@H](OC(C)=O)[C@]5(CC)C=CCN6CC[C@]43[C@@H]65)C2)C1,0.247% (inactive),
CN1CC(=O)N2C(Cc3c([nH]c4ccccc34)[C@H]2c2ccc3c(c2)OCO3)C1=O (stereo not given in full),-8.64% (inactive),
O=C(Nc1ccc([N+](=O)[O-])cc1Cl)c1cc(Cl)ccc1O,,8.69 µM (active)
O=C1C(Cl)=C(NCCN2CCOCC2)C(=O)c2ncccc21,,1.73 µM (active)
Cc1c(C(=O)O)c(O)cc2c1C(=O)c1c(O)c([C@@H]3O[C@H](CO)[C@@H](O)[C@H](O)[C@H]3O)c(O)c(O)c1C2=O,-12% (inactive),
C[C@@H]1CCN(C(=O)CC#N)C[C@H]1N(C)c1ncnc2[nH]ccc12,-3.45% (inactive),
CC1(C)Cc2c(sc(NC(=S)NC(=O)c3ccccc3)c2C(=O)O)CO1,2.96% (inactive),
CC(=C(CCOC(=O)C(C)C)SSC(CCOC(=O)C(C)C)=C(C)N(C=O)Cc1cnc(C)nc1N)N(C=O)Cc1cnc(C)nc1N,-13.1% (inactive),
O=C(O)c1ccccc1Nc1cccc(C(F)(F)F)c1,-6.8% (inactive),
Cc1ccc(O)c(N=Nc2ccccc2)n1,,4.35 µM (active)
CCC(C(=O)O)c1ccc(N2Cc3ccccc3C2=O)cc1 (stereo not given),-23.9% (inactive),
COc1cc2nc(N3CCN(C(=O)C4CCCO4)CC3)nc(N)c2cc1OC (stereo not given),0.309% (inactive),
CCC(C)SSc1ncc[nH]1 (stereo not given),,19.5 µM (active)
Cc1ccc(C(=O)c2ccc(CC(=O)O)n2C)cc1,-10.8% (inactive),
CC(O)=C(C#N)C(=O)Nc1ccc(C(F)(F)F)cc1,,13.8 µM (active)
